Assay outcomes from PubChem.
TIM10 inh: growth inhibitors of TIM10 yeast strain. inhibition, % at 10 µM. 330,000 tested, 1.4% active. S. cerevisiae TIM10 strain growth, BacTiter-Glo luminescence, 24 h;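 active = inhibition of 40% or more at the single tested concentration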;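 note: wild-type TIM10 isogenic control strain grown at permissive 25 °C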
NALP3 yeast inh: NALP3 inhibition in yeast; Yeast reconstituted NLRP3/ASC/caspase-1, beta-gal luminescence, 24 h; inhibition, % at 10 µM; 330,000 tested, 0.39% active;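 active = inhibition of 50% or more; inactive = inhibition below 50%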
tim10-1 inh: inhibits growth of tim10-1 mutant yeast | 330,000 tested, 2.2% active | inhibition, % at 20 µM | S. cerevisiae tim10-1 ts strain growth, BacTiter-Glo, 24 h;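 active = inhibition of at least 40%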;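 note: mutant grown at 25 °C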
PfHsp90 set2: reduces growth (ATP signal) of yeast expressing P. falciparum Hsp90. S. cerevisiae expressing PfHsp90, BacTiter-Glo ATP, 48 h; yeast lacking PDR1 and PDR3 efflux regulators. inhibition, % at 9.4 µM. 310,000 tested, 0.32% active. AID 504621;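 active = every replicate shows inhibition above about 80%, whatever the replicate mean, limit read from the data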
NALP1 yeast inh: NALP1 inhibition. 280,000 tested, 0.61% active. inhibition, % at 10 µM. S. cerevisiae NALP1/ASC/caspase-1 growth, X-gal OD620, 72 h; in the data active = inhibition mostly above about 24%, no sharp cut-off; inactive = mostly below about 32%
tim23-1 inh: tim23-1 yeast growth inhibition | S. cerevisiae tim23-1 growth, BacTiter-Glo luminescence, 24 h | inhibition, % at 20 µM | 330,000 tested, 1.3% active | AID 463212;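 active = growth inhibition of the mutant yeast at or above 50%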;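 note: temperature-sensitive mutant grown at 25 °C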
tim23-1 conf: confirmation of tim23-1 mutant yeast growth inhibitors | shares compounds with tim23-1 inh | S. cerevisiae tim23-1 growth, BacTiter-Glo luminescence, 24 h | inhibition, % at 20 µM | 4,400 tested, 83% active;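 active = inhibition above about 39% in either of two replicate wells at 20 µM, limit read from the data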;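 note: temperature-sensitive tim23-1 mutant grown at 25 °C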
Large screens that a line does not name were inactive (follow-up assays come after a bar, where shown). A selection: hits, their analogues and other compounds. The true share with any hit is near 4.2%.

Cc1ccccc1[C@]1(C)ON(c2ccccc2C(F)(F)F)C1=O	tim23-1 inh 53 (no result: PfHsp90 set2, NALP1 yeast inh) | tim23-1 conf 58
COc1ccccc1CNC(=O)CN1C(=O)NC2(CCCc3sccc32)C1=O (stereo not given)	none (no result: NALP1 yeast inh)
O=C(N/N=C/c1coc2ccc(Cl)cc2c1=O)c1ccncc1	tim23-1 inh 66 | tim23-1 conf 56
CN(C)C(=O)c1ccc(NC(=O)CN2CCc3cc4c(cc3C2)OCCCO4)cc1	none
CCOC(=O)[C@H]1[C@H]2COc3ccccc3[C@@H]2N2C(=O)c3c(C)cc(C)cc3NC(=O)[C@@]12C	none (no result: NALP1 yeast inh)
O=C(NCc1cccnc1)c1cccc(OC2CCN(Cc3ccc(CO)o3)CC2)c1	none
NC(=O)CC[C@H](NC(=O)c1ccc(F)cc1)C(=O)OCC(=O)NCc1ccc(F)cc1	none
Cc1cc(NC(=O)CSc2nnc(CNC(=O)c3c(F)cccc3F)o2)no1	none
CSCC[C@H](NC(=O)[C@H](Cc1ccccc1)n1c(=O)[nH]c2ccccc2c1=O)C(=O)N[C@@H](Cc1ccccc1)C(=O)O	none
CC(C)(C)C1CCc2onc(C(=O)Nc3cnn(Cc4ccc(F)cc4)c3)c2C1 (stereo not given)	none
CC(C)(C)C(=O)C(Cl)C(=O)Nc1ccccc1 (stereo not given)	PfHsp90 set2 107.1, tim23-1 inh 70.5 (no result: NALP1 yeast inh) | tim23-1 conf inactive
CN(Cc1ccccc1)C(=C(Cl)Cl)C(=C1NCCN1)[N+](=O)[O-]	none
O=c1oc(-c2ccc([N+](=O)[O-])cc2)nc2ccc(O)cc12	tim23-1 inh 51.6 | tim23-1 conf 64.8
CCCn1cnnc1CNC(=O)C1CCC(=O)N(CCc2ccc(OC)cc2)C1 (stereo not given)	none
NCCOc1ccc(C23CC4CC(CC(C4)C2)C3)cc1	tim23-1 inh 65.6 | tim23-1 conf 76.6
O=C1CCN(Cc2ccccc2)C=C1c1ccc2ccccc2c1	tim23-1 inh 50.2 (no result: NALP1 yeast inh) | tim23-1 conf 46.6
CSc1nc2nc(C)c(CCC(=O)OCC(=O)Nc3ccc(F)cc3)c(C)n2n1	none (no result: PfHsp90 set2, NALP1 yeast inh)
CCC1CCCCN1C(=O)C1CC(c2cc(Cl)c(OC)cc2OC)=NO1 (stereo not given)	none
O=C(Nc1ccc2oc(-c3ccccc3)nc2c1)c1ccncc1	tim23-1 inh 65 | tim23-1 conf 67
O=c1oc(-c2ccccc2[N+](=O)[O-])nc2ccccc12	tim23-1 inh 55.5 | tim23-1 conf 50.5
Cn1cc(C(=O)CCl)c2ccccc21	none (no result: TIM10 inh, NALP3 yeast inh, tim10-1 inh, tim23-1 inh)
O=C(Nc1ccc(Nc2ccccc2)cc1)C(Cl)Cl	none
Cc1cccc(/C=c2\s/c(=C\C(=O)C(C)(C)C)[nH]c2=O)c1	tim23-1 inh 50 | tim23-1 conf 54
C[C@@H]1C(c2ccc(F)cc2)=NN(c2ccccc2)[C@H]1C(=O)N1CCOC1=O	tim23-1 inh 53.2 (no result: NALP3 yeast inh, NALP1 yeast inh) | tim23-1 conf inactive
CC[C@@H]1C(c2ccc(F)cc2)=NN(c2ccc(Br)cc2)[C@H]1C(=O)N1CCOC1=O	tim23-1 inh 57.8 (no result: NALP3 yeast inh, NALP1 yeast inh) | tim23-1 conf 43.5
O=C(CSc1nnnn1C1CCCC1)c1ccc2c(c1)OCCO2	tim23-1 inh 52.5 | tim23-1 conf 45.5
CCOC(=O)C1CCN(C(=O)Cc2c(C(=O)O)n(C)c3ccccc23)CC1	tim23-1 inh 77 | tim23-1 conf inactive
NC(=O)c1c(NC(=O)c2ccccc2F)sc2c1CCCC2	tim23-1 inh 54.2 | tim23-1 conf 49.0
Cc1cccc(N=Nc2ccc(O)c3ncccc23)c1	PfHsp90 set2 101.2, tim23-1 inh 60.0 | tim23-1 conf 55.5
O=C(Nc1nccs1)c1ccc(Br)cc1	tim23-1 inh 56.4 | tim23-1 conf inactive
CCN(CC)c1ccc2c(C)c(-c3ccc(N)cc3)c(=O)oc2c1	tim23-1 inh 55.5 | tim23-1 conf 66.8
Cc1ccc(S(=O)(=O)N2C[C@@H]3[C@H]4CC[C@H](C4)[C@@H]3[C@@H](C)[C@H]2c2ccn(Cc3ccccc3)c2)cc1	none (no result: NALP3 yeast inh, NALP1 yeast inh)
N#Cc1cccc(C(=O)Nc2cc(S(=O)(=O)N3CCOCC3)ccc2N2CCCC2)c1	none (no result: PfHsp90 set2, NALP1 yeast inh)
c1ccc(Cn2c(SCc3nc4ccccc4s3)nnc2-c2ccco2)cc1	none
COc1ccc(N=N/C(=C\O)C(=O)c2ccco2)cc1	tim23-1 inh 50.0 | tim23-1 conf 58.2
CCOCCCn1c(SCC(=O)Nc2ccc(OC)cc2)nc2ccccc2c1=O	none
Cc1cc(C)c(O)c(-c2n[nH]c3c2C(c2cccc(O)c2)N(Cc2ccco2)C3=O)c1 (stereo not given)	none
COC(=O)C1CCN(C(=O)c2cc(-c3ccc(Cl)s3)nc3ccccc23)CC1	tim23-1 inh 52.3 (no result: NALP1 yeast inh) | tim23-1 conf 52.0
COc1ccc(C2CC(=O)Oc3cc(O)ccc32)cc1 (stereo not given)	tim23-1 inh 56.7 (no result: NALP3 yeast inh, NALP1 yeast inh) | tim23-1 conf 45.5
NNC(=O)c1oc2nc(-c3ccccc3)cc(-c3ccccc3)c2c1N	tim23-1 inh 59.0 | tim23-1 conf inactive
CCOC(=O)C1C(=O)OC(C)(C)C1C(CC)C(=O)c1c(C)cc(C)cc1C (stereo not given)	none (no result: PfHsp90 set2)
CC1CN(C(=S)Nc2ccc(SC(F)F)cc2)CC(C)O1 (stereo not given)	none
CCN(CC)c1ccc2c(C)c(Cl)c(=O)oc2c1	tim23-1 inh 50.3 | tim23-1 conf 52.8
COc1ccc(C(=O)N/N=C/c2ccc(OC)c(COc3ccc(F)cc3F)c2)cc1	tim23-1 inh 55 | tim23-1 conf 40
CCOC(=O)c1cc(/C(C)=N/OC(=O)c2ccc(C(C)(C)C)cc2)on1	none
COc1cc2[nH]c(=O)c(C(=O)NCCCN3CCOCC3)c(O)c2cc1OC	none
Cc1ccc(C2=Nc3ccccc3N=C(C(Cl)Cl)C2)cc1	tim23-1 inh 51.7 | tim23-1 conf 49.4
O=C(N/N=C/c1ccc(Br)s1)c1cccs1	tim23-1 inh 57 | tim23-1 conf 63
CCN1CCN(CCCNC(=O)c2ccc(CS(=O)c3ccc(Br)cc3)o2)CC1 (stereo not given)	none
COc1cc(/C=C/C(=O)OCC(=O)Nc2oc(C)c3c(C)n[nH]c(=O)c23)ccc1OC(F)F	none (no result: NALP1 yeast inh)
Cc1cc(C)c2c(n1)SCC(=O)N2CC(=O)Nc1c(C)cccc1C	none
N#C/C(=C\c1c[nH]c2ccccc12)C(=O)NC1CCCC1	tim23-1 inh 58.8 | tim23-1 conf 44.2
CCOC(=O)c1sc(NC(=O)c2cccs2)cc1C	tim23-1 inh 55.4 | tim23-1 conf 77.8
COc1ccc(Br)cc1CN(C)C(=O)c1ccccc1OCc1c(C)noc1C	none (no result: PfHsp90 set2, NALP1 yeast inh)
O=C(CCCn1c(=S)[nH]c2ccsc2c1=O)Nc1ccc2c(c1)OCCO2	none
COc1ccccc1N1CCN(C(=O)c2ccc3nc[nH]c3c2)CC1	none
COc1cc(/C=C2\OC(=O)c3c(OC)cccc32)ccc1O	tim23-1 inh 53.3 | tim23-1 conf 48.1
COc1ccccc1[C@H]1C(c2cccc(Cl)c2)=NN(c2ccccc2)[C@@H]1CO	tim23-1 inh 56 (no result: NALP3 yeast inh, NALP1 yeast inh) | tim23-1 conf 40
COc1ccc2cc3cc(C(=O)NC4CC4)sc3nc2c1	none
O=C(N/N=C/c1cc(Br)cs1)c1c[nH]c2ccccc12	tim23-1 inh 60 | tim23-1 conf 71
COc1ccc(-c2nc(-c3cccc(C)c3)nc(N3CCN(C)CC3)c2C#N)cc1	tim23-1 inh 59 | tim23-1 conf 44
CCN(CC)c1ccc(C(=O)Nc2cccc(F)c2)cc1	tim23-1 inh 65 | tim23-1 conf 73
CSc1cc(SC)ncn1	none (no result: TIM10 inh, NALP3 yeast inh, tim10-1 inh, NALP1 yeast inh, tim23-1 inh)
